Records with an inconclusive call do not appear. Calls of active or inactive are those of the source. Calls follow the shape of the dose curve; as a rule, active = well fitted inhibition curve with a large enough effect; inconclusive = small, poorly fitted or top-dose-only effect; inactive = no such curve, though single readings can be large or run the other way.
experiment: InCell qHTS Assay for Inhibitors of the mTORC1 Signaling Pathway in MEF (Tsc2-/-, p53-/-) Cells: Hit Validation; conditions: phospho-rpS6 immunofluorescence, 24 h; activity change, negative = inhibition: at 38.3 µM (top of the series);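 also: phospho-S6 Ser235/236 signal normalized to propidium iodide cell count per well; nearly all actives have a fitted effect of over 75% in size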
Potency is read from the fitted curve at half-maximal effect.

SMILES	activity change, negative = inhibition	Potency
CC(C)(C)c1ccc(C(=O)Nc2nnc3n2CCS3)cc1	-100%	–
CC(=O)Nc1ccc2nc(-c3cc(C)ccc3C)[nH]c2c1	-100%	–
O=C(Nc1cccc(NC(=O)c2ccccc2Cl)c1)c1cccc(Br)c1	-100%	–
COc1ccccc1C(=O)Nc1ccc(-c2cc(C(F)(F)F)nn2-c2ccccc2)cc1	-100%	–
COc1ccc(-n2ncc3c(NCCCOC(C)C)ncnc32)cc1	-100%	–
CC(C)S(=O)(=O)c1oc(-c2ccc(F)cc2)nc1S(=O)(=O)c1ccc(F)cc1	–	0.927 µM (active)
CCCCNC(=O)CSc1nc2nc(C)c(Cc3ccccc3C)c(C)n2n1	-100%	–
CC(C)CCNC(=O)C(=O)Nc1c2c(nn1-c1ccc(Cl)cc1)CSC2	–	18.5 µM (active)
COc1ccc(NC(=O)Cn2c(=O)n(-c3ccccc3)c(=O)c3ccc(C(=O)NCc4ccc5c(c4)OCO5)cc32)cc1	-21.2%	–
CCC(C)Sc1oc(-c2ccco2)nc1S(=O)(=O)c1ccc(C)cc1 (configuration not stated)	-100%	–
CCc1ccc(OCC(=O)N(Cc2ccc(C)cc2)Cc2ccco2)cc1	-100%	–
O=S(=O)(NCc1nc2cccnc2n1Cc1ccccc1Cl)c1ccc(F)c(Cl)c1	-100%	–
CCOC(=O)c1ccc2ncc(C(=O)OCC)c(NCCc3ccc(OC)c(OC)c3)c2c1	-100%	–
COc1ccc(S(=O)(=O)NCCc2sc3nc(-c4ccc(C)cc4)nn3c2C)cc1F	-100%	–
Cc1ccc(-c2nc3sccn3c2Nc2ccc(C)c(C)c2)cc1	-100%	–
Cc1ccc(C)c(N2CCN(CCCNC(=O)C3COc4ccccc4C3)CC2)c1 (configuration not stated)	-100%	–
CCOc1ccc(/C=C/c2nc(C#N)c(NCc3ccccc3)o2)cc1	-100%	–
COc1ccc(S(=O)(=O)N(C(=O)c2ccncc2)c2ccc3oc(C)c(C(C)=O)c3c2)cc1	-100%	–
O=C(Nc1ccc2oc(-c3ccc4ccccc4c3)nc2c1)c1cc(Br)ccc1Cl	–	18.5 µM (active)

SMILES	activity change, negative = inhibition	Potency
Cc1cc(C)c(-c2n[nH]c3c2C(c2ccccc2F)N(Cc2ccco2)C3=O)c(O)c1 (configuration not stated)	-100%	–
COc1ccc2c(c1)CCc1c(C(=O)Nc3c(C)nn(Cc4ccc(Cl)cc4)c3C)noc1-2	-100%	–
CCCCOC(=O)c1ccc(NC(=O)c2ccc3c(c2)CCN3S(=O)(=O)c2ccccc2)cc1	-100%	–
Cc1nn(CCCC(=O)NCc2ccccc2)c(=O)c2c1sc1ccccc12	-100%	–
CCN(CCCNC(=O)c1cc2c(=O)[nH]c3ccccc3c2s1)c1ccccc1	-100%	–
COc1cccc(-c2nc(S(=O)(=O)c3ccc(Cl)cc3)c(NCc3ccccc3)o2)c1	-100%	–
CCS(=O)(=O)c1oc(-c2ccc(F)cc2)nc1S(=O)(=O)c1ccccc1	–	0.736 µM (active)
CCCCS(=O)(=O)c1oc(-c2ccc(F)cc2)nc1S(=O)(=O)c1ccc(C)cc1	–	5.85 µM (active)
COc1ccc(S(=O)(=O)N(Cc2nc(-c3cccc(C)c3)no2)C2CCCCC2)cc1	-100%	–
COc1ccc(N(Cc2ccccc2)C(=O)c2nc(S(C)(=O)=O)ncc2Cl)cc1	–	3.69 µM (active)
CC(C)(C)c1ccc(S(=O)(=O)N2CCC(c3ccncc3)CC2)cc1	-29.8%	–
O=C(NCc1ccccc1)c1nc(S(=O)(=O)Cc2ccccc2)ncc1Cl	–	5.85 µM (active)
CCSc1oc(-c2ccc(F)cc2)nc1S(=O)(=O)c1ccc(C)cc1	-100%	–
CCN1CCN(C(=O)Cn2ncc3c4ccccc4n(Cc4c(C)cc(C)cc4C)c3c2=O)CC1	-100%	–
N#C/C(=C\c1ccc(-c2ccc(F)cc2F)o1)c1nc2ccccc2[nH]1	-27.3%	–
COc1ccc(Cl)cc1NC(=O)CCCS(=O)(=O)c1nc(-c2ccc(OC)c(OC)c2)cc(C(F)(F)F)n1	–	14.7 µM (active)
Cc1cccc(NS(=O)(=O)c2ccc3[nH]c4c(c3c2)CCCCCC4)c1	-100%	–
CCOC(=O)c1c(C)n(-c2ccccc2)c2ccc(OC(=O)c3ccccc3)cc12	-100%	–
